A selection: hits, their analogues and other compounds. The true share with any hit is near 19%.
TDP1 cell CPT = growth inhibition of DT40 Tdp1-/-;hTDP1 cells with camptothecin (screen for TDP1 inhibitors). chicken DT40 Tdp1-/-;hTDP1 cells + 20 nM CPT, ATP luminescence, 48 h. Potency, µM (doses to about 46.2 µM), for the others: at the highest dose activity change, negative = growth inhibition, most hits filed as inhibitors. hit rate 12% among 420,000; also: potency is read from the fitted curve at half-maximal effect; nearly all actives have a fitted effect of over 55% in size
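Cell growth measured by CellTiter-Glo luminescence after a minimum 48 h, 37 C compound exposure with 20 nM CPT in Tdp1-knockout DT40 cells stably expressing hTDP1, seeded 400/well; qHTS titration format.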
ELG1 DNA repair = ELG1-dependent DNA repair inhibition; HEK293T ELG1-luciferase reporter, luminescence, 16 h; DNA damage induced by 5-fluorouridine; Potency, µM (top dose mostly 46.1 µM), for the others: at the highest dose activity change, negative = inhibition, usual class: inhibitors; hit rate 2.3% among 330,000; also: potency is read from the fitted curve at half-maximal effect; nearly all actives have a fitted effect of over 55% in size
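Reporter activity after DNA damage by 5-fluorouridine is monitored. Compound-treated cells incubate 16 hr at 37 °C, then ONE-Glo is added for 30 min before luminescence reading.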
IL1B secr inh = inhibitors of inflammasome signaling (IL-1 beta secretion); AID 743279; activity change, % at 57.5 µM; THP-1 LPS/ATP IL-1B secretion, AlphaLISA, 16 h; active compounds read low; hit rate 4.7% among 360,000; in the data active = activity change below about -50%; inconclusive = mostly about -30% to -49%
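THP-1 cells pretreated 1 hr with compounds (up to 57.5 uM final), then stimulated with LPS (250 ng/mL final) plus ATP (1.25 mM final); secreted IL-1B measured by AlphaLISA after 16 hr, decreased signal indicating inhibition.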
HT1080 IDH1KD tx = toxicity to HT-1080 IDH1 knockdown cells (counter line); HT-1080 IDH1 knockdown viability, ATP luminescence, 48 h; Potency, µM (titrated, usually from 46.1 µM), without a hit: at the highest dose activity, negative = toxicity, most hits filed as cytotoxic; hit rate 2% among 360,000;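 also: potency is read from the fitted curve at half-maximal effect; 0% = DMSO wells and -100% = cell-free medium wells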
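Using the IDH1-knockdown HT-1080 line run in the same batch and compound series as the NT line, viability after 48 h at 37 °C was determined by CellTiter-Glo luminescence and expressed as % activity.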
TDP1 cell noCPT = qHTS for Inhibitors of human tyrosyl-DNA phosphodiesterase 1 (TDP1): qHTS in cells in absence of CPT. DT40 Tdp1-/- hTDP1 cells, no CPT, ATP luminescence, 48 h. Potency, µM (series often up to 46.2 µM), for the others: at the top dose activity change, negative = growth inhibition, actives largely listed as inhibitors. hit rate 15% among 420,000. AID 686978, 2013; also: potency is read from the fitted curve at half-maximal effect; nearly all actives have a fitted effect of over 55% in size
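A cellular qHTS used chicken DT40 cells lacking endogenous Tdp1 but carrying stably transfected human TDP1. Compounds were applied without camptothecin, and cell growth kinetics were judged by ATP-dependent luminescence after ≥48 hr.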
HT1080-NT tox = kills 2HG-producing HT-1080-NT fibrosarcoma cells | HT-1080-NT fibrosarcoma viability, CellTiter-Glo ATP luminescence, 48 h | Potency, µM (titrated, usually from 46.1 µM), without a hit: at the top dose activity, negative = less viability, actives largely listed as cytotoxic | hit rate 1.6% among 360,000 | AID 686970;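 also: NT is the 2HG producing partner of a matched IDH1 knockdown line; potency is read from the fitted curve at half-maximal effect; 0% = DMSO-treated cells and -100% = media-only wells without cells; nearly all actives have a fitted effect of over 55% in size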
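750 cells/well, RPMI + 5% FBS; 2 h settle, compound pin-transfer, 48 h at 37 degrees C. CellTiter-Glo 10 min RT, luminescence. Normalized to DMSO and media-only wells.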
An asterisk follows results filed as active; ? = inconclusive; / = no result given. Unless noted, calls follow the shape of the dose curve; as a rule, active = well fitted curve in the direction sought with a large enough effect; inconclusive = small, poorly fitted or top-dose-only effect, or another doubt; inactive = no such curve, though single readings can be large; an effect the other way counts as inactive or inconclusive. Unless noted, % is scaled to controls: 0 for no effect and ±100 for the full control effect.

SMILES	TDP1 cell CPT	ELG1 DNA repair	IL1B secr inh	HT1080 IDH1KD tx	TDP1 cell noCPT	HT1080-NT tox
CCS(=O)(=O)c1cc([N+](=O)[O-])c(Sc2ccccc2NC(C)=O)s1	3.3µM*	?	-18	-8%	5.2µM*	-1%
O=C(COC(=O)CCNS(=O)(=O)c1ccccc1)Nc1ccc(OC(F)F)cc1	3%	9%	6	0%	28%	0%
CCN(CC)C(=O)c1[nH]cnc1C(=O)Nc1ccc(C)cc1	-8%	14%	-11	5%	-14%	14%
CCCCC(CC)CN1CN(CC(CC)CCCC)CC(C)(N)C1 (stereo unspecified)	0.16µM*	/	-20	5%	0.23µM*	-2%
COc1cc(NC(=O)CCCNC(=O)Cn2cnc3sc(C)c(C)c3c2=O)cc(OC)c1OC	10%	?	40	1%	-22%	-3%
CCCOc1ccc(CNC(=O)CCCN2C(=O)CSc3c2c(C)nn3-c2ccccc2)cc1	21µM*	/	/	/	?	/
Cc1ccc(N(CC(=O)NCc2ccc3c(c2)OCO3)S(=O)(=O)c2c(C)noc2C)cc1	?	-4%	-12	-1%	23µM*	-3%
COc1ccc(C=C2SC(=S)NC2=O)cc1	?	/	-15	-24%	18µM*	-19%
COc1ccccc1N(CC(=O)NCCSCc1ccccc1)S(=O)(=O)c1ccccc1	?	/	-20	-12%	23µM*	-1%
CCc1ccc2c(c1)C1(NN=C(c3cccc4ccccc34)S1)C(=O)N2 (stereo unspecified)	/	-24%	/	/	/	/
O=C1NC[C@H](CCCCN2C[C@H](Cc3ccccc3)N(CC3CCCCC3)C(=O)C2=O)N(CCc2ccccc2)C1=O	-29%	/	-51*	14%	?	23%
Cc1ccc(S(=O)(=O)c2ccc([N+](=O)[O-])o2)cc1	0.033µM*	/	-100*	2.6µM*	0.18µM*	7.3µM*
COc1ccc(O)c(C(=O)c2coc(=N)c(C(=O)Nc3ccc(SC(F)F)cc3)c2)c1	?	16µM*	-54*	-14%	18µM*	-10%
O=C(Nc1ccc2c(c1)OCCO2)C(c1cc2ccccc2o1)N1CCN(C/C=C/c2ccccc2)CC1 (stereo unspecified)	15µM*	/	13	?	16µM*	?
COC(=O)C1=C(C)NC(=O)CC1c1ccc(C(=O)OC)cc1 (stereo unspecified)	1%	?	4	0%	4%	2%
Cc1cnc(C2OCCO2)c2cccc(N)c12	?	/	-12	6%	8.2µM*	-8%
COCCn1c(=O)c(-c2cn(C)c3ccccc23)nc2cnc(Oc3ccc(OC)cc3)nc21	6%	/	/	/	-9%	/
O=C(CN1CCCC1=O)NC1CCCc2c1cnn2-c1cc(F)cc(F)c1 (stereo unspecified)	-5%	3%	8	2%	-6%	0%
CCn1c(C)c(C(C)=O)c(N2CCN(C(c3ccccc3)c3ccccc3)CC2)nc1=S	9.2µM*	?	-185*	?	6.5µM*	?
COc1ccc(Cl)cc1NC(=O)C/C(C)=N/NC(=O)Cc1ccccc1	-3%	22%	-11	-16%	-4%	-18%
CCc1cccc(NC(=O)c2cc3c(=O)[nH]c4ccccc4c3n2C)c1	?	/	/	/	18µM*	/
CC(C)CC(=O)N=C1SC2CS(=O)(=O)CC2N1Cc1ccccc1Cl (stereo unspecified)	-21%	-1%	7	0%	-21%	7%
Cn1nc(C(C)(C)C)cc1N1C(=O)CCC1(C)C(=O)NCc1ccccc1 (stereo unspecified)	-2%	/	7	21%	4%	?
CCOc1ccc(CNC(=O)CN2C(=O)CSc3c2c(C)nn3-c2ccccc2)cc1	-1%	/	/	/	-14%	/
COc1ccc(NC(=O)CC2C(=O)NCCN2C(=O)Nc2ccc(C(F)(F)F)cc2)cc1 (stereo unspecified)	-18%	-13%	-79*	?	5%	?
SMILES	TDP1 cell CPT	ELG1 DNA repair	IL1B secr inh	HT1080 IDH1KD tx	TDP1 cell noCPT	HT1080-NT tox
C1CCc2c(nc3nnnn3c2NCC2CC2)C1	-8%	-4%	-19	7%	-4%	-3%
Cc1ccccc1C(=O)Nc1nnc(SC(C)C)s1	-19%	?	-5	2%	-2%	-15%
S=C(NCCc1ccccc1)N1CCC2CC1c1cc(-c3ccc4c(c3)OCO4)ccc12 (stereo unspecified)	8.2µM*	/	-9	?	9.2µM*	?
O=C(Cc1cccc(NC(=O)C2CCCN(C(=O)C3CCC3)C2)c1)Nc1ccc(C(=O)N2CCOCC2)cc1 (stereo unspecified)	-26%	/	-12	10%	-17%	3%
CCOCCOc1cc(NCc2ccccc2)c2ncn(C(C)C)c2c1	?	/	39	-22%	?	-24%
CC(C)(C)n1ncc2c(=O)n(CC(=O)Nc3ccc(Cl)cc3)cnc21	?	-11%	39	-5%	?	-21%
Cc1ccccc1Oc1ccc2c(c1)[C@@H]1C[C@H](N(C)C(=O)Nc3cc(Cl)cc(Cl)c3)[C@H]([C@H](C)O)C(=O)N1CC2	?	/	?	-15%	18µM*	-11%
CC(=O)N1CCN(C(=O)c2cccc(S(=O)(=O)N3c4ccccc4CC3C)c2)CC1 (stereo unspecified)	-9%	8%	34	-4%	-26%	2%
CCN(CC)S(=O)(=O)c1ccc2oc(C(=O)NC3CCCc4ccccc43)c(C)c2c1 (stereo unspecified)	15µM*	?	-1	-3%	10µM*	-21%
CNc1ncnc(Sc2nc(N)nc3nc[nH]c23)c1[N+](=O)[O-]	2.1µM*	/	-59*	1.3µM*	4.6µM*	2.9µM*
Cc1cccc(-n2ccc(=O)c(C(=O)Nc3ccc(S(=O)(=O)N4CCOCC4)cc3)n2)c1	?	-12%	-21	-2%	23µM*	-3%
COCc1ccc(C(=O)N2CCCC(C(=O)c3ccc(Cl)cc3C)C2)o1 (stereo unspecified)	?	?	26	1%	?	-5%
Cc1ccc(CN2C(=O)C(O)(CC(=O)c3ccc(C)cc3)c3ccccc32)cc1 (stereo unspecified)	5.8µM*	/	/	/	2.6µM*	/
COC(=O)c1ccc2nc(-c3ccc(F)cc3)c(Cc3ccsc3)n2c1	?	/	25	11%	18µM*	12%
CCN(CC)CC(C)(C)COC(=O)c1oc2ccccc2c1C	-4%	6%	-18	-10%	-23%	1%
Cc1cc2nc(NC(=O)C3(C)CCN(C)C3)[nH]c2cc1C (stereo unspecified)	-27%	/	-4	14%	-10%	1%
NC(c1csc(Nc2nncc3ccccc23)n1)c1ccccc1Cl (stereo unspecified)	29µM*	/	-22	-23%	15µM*	?
NC(=O)c1cccc(-c2coc3c(C(=O)NC4CCCCC4)cccc23)c1	?	/	-15	?	8.2µM*	?
